# Laboratory results reported in article PMC8384837, “Expanding the binding specificity for RNA recognition by a PUF domain”.
# How the values were obtained:
# Test in all cases: yeast three-hybrid, YBZ-1, SC-Leu-His + 0.5 mM 3-AT, 4 days
# Conditions in all cases: tags: N-Gal4 AD-HA kept; label: inside an RPR1-promoter hybrid RNA with tandem MS2 sites; ssRNA
# [1] = target: T1, PUM1 PUF domain R6-FWS (Homo sapiens, UniProt Q14671 828-1176, N1043F;Y1044W;Q1047S)
# T1 sequence: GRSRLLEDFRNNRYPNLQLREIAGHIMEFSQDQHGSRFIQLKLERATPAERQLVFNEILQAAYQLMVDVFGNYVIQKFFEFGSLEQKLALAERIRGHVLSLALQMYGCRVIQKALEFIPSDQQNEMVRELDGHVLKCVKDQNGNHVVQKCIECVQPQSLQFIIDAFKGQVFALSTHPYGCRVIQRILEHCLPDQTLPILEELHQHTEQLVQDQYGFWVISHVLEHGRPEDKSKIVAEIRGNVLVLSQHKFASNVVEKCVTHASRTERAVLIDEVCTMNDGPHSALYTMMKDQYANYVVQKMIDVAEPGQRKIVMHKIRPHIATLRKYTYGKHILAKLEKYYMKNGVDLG
# Outline: (§1)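 The interaction score is the log change in variant frequency from input to selection. Scores were computed in log2 with a pseudocount of 1 for absent variants, using Illumina sequencing of PCR-amplified repeat regions. The input came from four days on SC-Leu and the selection from four days on SC-Leu-His + 0.5 mM 3-AT. The cells were strain YBZ-1 (LexA–MS2 coat fusion, HIS3 reporter) co-expressing Pumilio-1 PUF domain libraries and matching RNA elements from a centromeric plasmid.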
# [2] = target: PUM1 PUF domain R3-WYA (Homo sapiens, UniProt Q14671 828-1176, C935W;R936Y;Q939A)
# Outline: as §1
# [3] = target: PUM1 PUF domain R3-GPV (Homo sapiens, UniProt Q14671 828-1176, C935G;R936P;Q939V)
# Outline: as §1
# [4] = target: PUM1 PUF domain R8-NWH (Homo sapiens, UniProt Q14671 828-1176, Y1123W;Q1126H)
# Outline: as §1
# [5] = target: PUM1 PUF domain R4-TAQ (Homo sapiens, UniProt Q14671 828-1176, N971T;H972A)
# Outline: as §1
# [6] = target: PUM1 PUF domain R8-RCR (Homo sapiens, UniProt Q14671 828-1176, N1122R;Y1123C;Q1126R)
# Outline: as §1
# [7] = target: PUM1 PUF domain R8-RYR (Homo sapiens, UniProt Q14671 828-1176, N1122R;Q1126R)
# Outline: as §1
# [8] = target: PUM1 PUF domain R1-RMS (Homo sapiens, UniProt Q14671 828-1176, S863R;R864M;Q867S)
# Outline: as §1
# [9] = target: PUM1 PUF domain R1-LKR (Homo sapiens, UniProt Q14671 828-1176, S863L;R864K;Q867R)
# Outline: as §1
# [10] = target: PUM1 PUF domain R7-KHQ (Homo sapiens, UniProt Q14671 828-1176, S1079K;N1080H;E1083Q)
# Outline: as §1
sequence,measurement,setting,value
GGCUAGAACUAGUGGAUCCCCCGGCGCCCGGCGGCUCGAGCCCGGGUAAGUGAAAAUAGUCUGCAUGCCGCCGGGCGCCAUGCCUGCAGGUCGACUCUAGAAAACAUG,binding signal,[1],4.06 log2 enrichment (interaction score)
GGCUAGAACUAGUGGAUCCCCCGGCGCCCGGCGGCUCGAGCCCGGGUAAGUGUAAUUAGUCUGCAUGCCGCCGGGCGCCAUGCCUGCAGGUCGACUCUAGAAAACAUG,binding signal,[2],3.22 log2 enrichment (interaction score)
same,binding signal,[3],2.28 log2 enrichment (interaction score)
GGCUAGAACUAGUGGAUCCCCCGGCGCCCGGCGGCUCGAGCCCGGGUAAGUGUAAAUAGUCUGCAUGCCGCCGGGCGCCAUGCCUGCAGGUCGACUCUAGAAAACAUG,binding signal,[4],2.75 log2 enrichment (interaction score)
same,binding signal,[5],0.74 log2 enrichment (interaction score)
same,binding signal,[6],1.34 log2 enrichment (interaction score)
same,binding signal,[3],2.08 log2 enrichment (interaction score)
same,binding signal,[7],6.26 log2 enrichment (interaction score)
GGCUAGAACUAGUGGAUCCCCCGGCGCCCGGCGGCUCGAGCCCGGGUAAGUGUAAAUUGUCUGCAUGCCGCCGGGCGCCAUGCCUGCAGGUCGACUCUAGAAAACAUG,binding signal,[8],2.07 log2 enrichment (interaction score)
same,binding signal,[9],2.22 log2 enrichment (interaction score)
GGCUAGAACUAGUGGAUCCCCCGGCGCCCGGCGGCUCGAGCCCGGGUAAGUGUAAAUCGUCUGCAUGCCGCCGGGCGCCAUGCCUGCAGGUCGACUCUAGAAAACAUG,binding signal,[8],3.18 log2 enrichment (interaction score)
same,binding signal,[9],3.44 log2 enrichment (interaction score)
GGCUAGAACUAGUGGAUCCCCCGGCGCCCGGCGGCUCGAGCCCGGGUAAGUUUAAAUAGUCUGCAUGCCGCCGGGCGCCAUGCCUGCAGGUCGACUCUAGAAAACAUG,binding signal,[10],2.38 log2 enrichment (interaction score)
GGCUAGAACUAGUGGAUCCCCCGGCGCCCGGCGGCUCGAGCCCGGGUAAGUCUAAAUAGUCUGCAUGCCGCCGGGCGCCAUGCCUGCAGGUCGACUCUAGAAAACAUG,binding signal,[10],4.15 log2 enrichment (interaction score)
GGCUAGAACUAGUGGAUCCCCCGGCGCCCGGCGGCUCGAGCCCGGGUAAGUGUAUAUAGUCUGCAUGCCGCCGGGCGCCAUGCCUGCAGGUCGACUCUAGAAAACAUG,binding signal,[5],3.78 log2 enrichment (interaction score)
GGCUAGAACUAGUGGAUCCCCCGGCGCCCGGCGGCUCGAGCCCGGGUAAGCGUAAAUAGUCUGCAUGCCGCCGGGCGCCAUGCCUGCAGGUCGACUCUAGAAAACAUG,binding signal,[6],3.19 log2 enrichment (interaction score)
same,binding signal,[7],7.21 log2 enrichment (interaction score)
